Bioassay records from PubChem.
Rows were chosen to be rich in hits. Some 2.2% of all compounds tested hit in one or more screens of this group.
Efflux pump inh = blocks antifungal efflux pumps in multiplex yeast assay; S. cerevisiae Candida pump triplex, Nile Red efflux; inhibition, % at 10 µM; 330,000 tested, 0.44% active; AID 485275;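 active means plate passing quality check with inhibition over a set limit, or well fluorescence over plate mean plus 4 SD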;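 further: Nile Red retained in pooled yeast measured as flow cytometry median fluorescence; 0% = buffer negative control and 100% = Enniatin B positive control; higher means more Nile Red kept so more efflux inhibition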
SKN-1 inh = C. elegans SKN-1 inhibition; C. elegans VP596 Pgst-4::GFP/RFP ratio, acrylamide-induced, 24 h; inhibition, % at 21.8 µM; 360,000 tested, 0.49% active; AID 624304;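 active means interference check ratio from 0.5 to 1.5 plus GFP to RFP signal ratio inhibition reaching or exceeding a fixed threshold, cut at about 30% in these data, passing the limit was not always enough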
Mot1-301 SUMO = blocks SUMOylation pathway, rescuing yeast Mot1-301 growth; S. cerevisiae Mot1-301 growth rescue, ATP luminescence, 38.5C; percent above DMSO median, 100 means doubled; growth rescue, % at 18.8 µM; 320,000 tested, 1% active;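 active means every valid replicate shows activation above 250% relative to neutral control wells; inactive means the rest, any valid replicate at or below 250%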;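 further: OY570 slx delta 5 strain wells were the positive control but not used for scaling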
HGIII-sPLA2 inh = Inhibits HGIII-sPLA2 liposome hydrolysis, primary screen | Q9NZ20 | QFRET BODIPY PC-A2 liposome hydrolysis, fluorescence | inhibition, % at 12.2 µM | 370,000 tested, 0.56% active | AID 743126;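 active means inhibition above mean plus 3 SD of compounds lying within the high and low control bounds, cut at about 19% in these data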;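 further: 0% = median of test compound wells and 100% = no enzyme DMSO wells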
Target sequence (Q9NZ20 whole entry, looked up): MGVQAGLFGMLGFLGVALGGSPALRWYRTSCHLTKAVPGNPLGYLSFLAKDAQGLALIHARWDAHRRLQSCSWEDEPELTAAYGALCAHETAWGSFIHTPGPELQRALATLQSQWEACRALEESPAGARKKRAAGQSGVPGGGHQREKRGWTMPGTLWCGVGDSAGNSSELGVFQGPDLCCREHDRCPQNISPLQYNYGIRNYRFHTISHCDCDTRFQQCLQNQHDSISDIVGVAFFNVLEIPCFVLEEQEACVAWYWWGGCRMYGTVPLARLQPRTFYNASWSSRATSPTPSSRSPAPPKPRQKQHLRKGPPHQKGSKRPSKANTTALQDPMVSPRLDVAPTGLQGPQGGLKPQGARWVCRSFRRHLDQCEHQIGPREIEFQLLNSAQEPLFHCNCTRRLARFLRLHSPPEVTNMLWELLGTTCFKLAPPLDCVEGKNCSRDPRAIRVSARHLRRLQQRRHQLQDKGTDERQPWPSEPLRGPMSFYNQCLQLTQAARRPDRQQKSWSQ
Yeast cmpd fluor = counter-screen for efflux pump inhibitors: compound fluorescence; S. cerevisiae AD/pABC3, flow cytometry; AID 588517; shares compounds with Efflux pump inh; 1,700 tested, 4% active; fluorescence ratio to DMSO, % at 10 µM;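 active means fluorescence ratio to DMSO above its plate's cutoff, the plate mean ratio plus 5 SD, cut at about 210% in these data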;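 further: unstained yeast with no Nile Red so the signal is compound autofluorescence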
CaMdr1 efflux inh = blocks the Candida albicans Mdr1 efflux pump in yeast. shares compounds with Efflux pump inh. S. cerevisiae AD/CaMDR1, Nile Red efflux, flow cytometry. inhibition, % at 10 µM. 1,700 tested, 1% active. AID 588518; in the data active means inhibition above about 26%;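 further: 0% = DMSO vehicle and 100% = reference inhibitor; higher means more Nile Red retained so more efflux inhibition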
Cdr2 pump inh = blocks the Candida albicans Cdr2 efflux pump in yeast; shares compounds with Efflux pump inh; S. cerevisiae AD/CaCDR2, Nile Red retention, flow cytometry; Nile Red retention ratio vs DMSO, % at 10 µM; 1,700 tested, 4% active; AID 588520; in the data active means Nile Red retention ratio vs DMSO above about 190%;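 further: higher ratio means more blocking of Cdr2 efflux of the dye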
CaCdr1 efflux inh = inhibitors of Candida albicans Cdr1 efflux pump. shares compounds with Efflux pump inh. S. cerevisiae AD/CaCDR1, Nile Red efflux, flow cytometry. inhibition, % at 10 µM. 1,700 tested, 1% active. AID 588522;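 active means inhibition above the screen-wide mean plus twice its standard deviation, cut at about 32% in these data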
Active calls of the source: *; nt = no result shown.

SMILES	Efflux pump inh	SKN-1 inh	Mot1-301 SUMO	HGIII-sPLA2 inh	Yeast cmpd fluor	CaMdr1 efflux inh	Cdr2 pump inh	CaCdr1 efflux inh
COc1ccc2c(c1)C(=O)N1[C@H]3c4cc(Cl)ccc4OC[C@@H]3[C@H](c3ccccc3)[C@]1(C)C(=O)N2	0	8	150	0	89	0	112	0
COC(=O)C1=NN(c2ccccc2OC)C2C(=O)N(c3ccccc3OC)C(=O)C12 (configuration not stated)	0	11	-26	-5	nt	nt	nt	nt
COc1ccc(CC(=O)Nc2ccccc2C(=O)N2CCCC2)cc1	0	14	1	5	nt	nt	nt	nt
O=C(C1CCC1)N1CCc2cc(S(=O)(=O)Nc3ccc4c(c3)OCCO4)ccc21	0	-22	-2	-4	112	0	95	0
CCOC(=O)C1C(=O)C=C(/C=C/c2ccc(N(C)C)cc2)CC1c1ccccc1 (configuration not stated)	0.6*	20	-18	-1	588*	0	125	0
O/N=C/c1ccc(-c2cc(Cl)ccc2Cl)o1	11*	7	9	-5	84	0	95	0
O=[N+]([O-])c1cccc(-c2nc3ccccc3s/c2=N/O)c1	0.7*	7	24	-44	116	0	116	0
CCn1c(SCC(=O)N2CCOCC2)nnc1-c1ccco1	0	5	-16	3	nt	nt	nt	nt
Cc1onc(-c2ccccc2)c1C(=O)OCC(=O)N(C)c1c(N)n(Cc2ccccc2)c(=O)[nH]c1=O	0	15	3	7	nt	nt	nt	nt
CCCCn1c(N)c(N(CC(C)C)C(=O)c2ccc(S(=O)(=O)N3CCCCC3)cc2)c(=O)[nH]c1=O	0	17	-5	11	nt	nt	nt	nt
CC(C)CNC(=S)N1CCC(NC(=O)c2ccco2)CC1	0	1	nt	2	nt	nt	nt	nt
COc1ccc(NC(=O)c2cccc3ccccc23)cc1OC	nt	-1	nt	14	nt	nt	nt	nt
O=C(OCC(=O)N1CCc2ccccc21)c1n[nH]c(=O)c2ccccc12	0	3	1	-2	nt	nt	nt	nt
Cn1c(=O)c(=O)n(C)c2cc(S(=O)(=O)N3CCc4ccccc43)ccc21	0.8*	47	-6	1	238	0	96	0
c1ccc(-c2csc(N3CCOCC3)n2)cc1	0	19	17	1	nt	nt	nt	nt
COc1ccc(C(=O)OCC(=O)NCCN2C(=O)CSC2=O)cc1	0	0	12	9	108	0	91	0
N#C/C(=C\Nc1ccccc1SC(F)(F)F)c1nc(-c2ccccc2)cs1	0	1	9	4	nt	nt	nt	nt
OCC[n+]1ccc(/C=C/c2c[nH]c3ccccc23)cc1	2.5*	-25	-2	-46	429*	5	119	4
COc1ccc(C(CNC(=O)C(C)Oc2ccc(Br)cc2)N2CCCC2)cc1 (configuration not stated)	0	-18	nt	5	nt	nt	nt	nt
O=C1CC(c2ccco2)Sc2ccccc2N1 (configuration not stated)	0	5	98	-1	100	0	112	0
COc1cc(CN2CCC(n3nccc3NC(=O)C3CCOC3)CC2)ccc1F (configuration not stated)	0	-1	-14	7	nt	nt	nt	nt
COc1ccc2c(N)c(C(=O)NN)[nH]c2c1	0	-8	-8	11	nt	nt	nt	nt
Cc1cc(Cl)ccc1Oc1ncc(CN2CCN(c3ccccc3)CC2)s1	0.5*	-15	30	1	92	0	92	0
CC(C)c1onc(C(=O)NCc2cccs2)c1[N+](=O)[O-]	0	-5	-6	2	nt	nt	nt	nt
CCC(C)N(C(=O)Cn1nnc(-c2ccc(F)cc2)n1)C1CCS(=O)(=O)C1 (configuration not stated)	0.5*	13	-1	-7	114	1	123	0
SMILES	Efflux pump inh	SKN-1 inh	Mot1-301 SUMO	HGIII-sPLA2 inh	Yeast cmpd fluor	CaMdr1 efflux inh	Cdr2 pump inh	CaCdr1 efflux inh
Cc1cc(C)cc(C(=O)O/N=C(\N)c2ccc(Br)cc2)c1	0	-21	11	6	nt	nt	nt	nt
CCN(CC(=O)Nc1ccc(NC(C)=O)cc1)CC(=O)Nc1ccccc1C(=O)c1ccccc1	0.7*	5	-20	-15	114	0	112	0
Cc1cc2ccccc2n1CCNC(=O)c1ccc(Br)o1	1.3*	37*	1	2	100	0	94	0
O=S(=O)(Nc1cccc(C(F)(F)F)c1)c1cnc[nH]1	0	-2	115	-31	nt	nt	nt	nt
O=c1c2cc([N+](=O)[O-])ccc2sn1-c1ccccc1	nt	-2	nt	7	nt	nt	nt	nt
CCOc1ccc(/C=c2\sc3nc(-c4ccco4)nn3c2=O)cc1OCC	0	-10	-10	-1	115	0	103	0
COc1cccc(NC(=O)c2cc3c(=O)n4ccccc4nc3n(CC(C)C)c2=N)c1	1.6*	-10	25	8	99	0	95	0
O=C(NCCCN1CCOCC1)Nc1ccc(Cc2ccc(NC(=O)NCCCN3CCOCC3)cc2)cc1	6.8*	10	13	-8	97	0	102	0
O=C(Nc1ccc(S(=O)(=O)Nc2ccccn2)cc1)c1cccc(Br)c1	6.2*	-2	-22	-20	100	0	87	0
COc1ccc(NC(=O)CSc2nc3c(c(=O)n2-c2ccccc2OC)SCC3)cc1	1.1*	22	-3	-1	79	0	93	0
Cc1ccc2nc(-c3ccc(NC(=O)CCS(=O)(=O)c4ccccc4)cc3)sc2c1	0.5*	-4	-12	-12	112	0	114	0
Cc1cc(O)cc(=O)n1-c1cc(C(F)(F)F)cc(C(F)(F)F)c1	nt	nt	nt	-3	nt	nt	nt	nt
Cc1ccc(Cn2nnc3c(=O)[nH]c(C4CCN(S(=O)(=O)c5ccc(S(=O)(=O)NC6CC6)cc5)CC4)nc32)cc1	0	0	189	-69	nt	nt	nt	nt
O=C(c1cc(-c2ccccc2)nc2ccccc12)N1CCOCC1	0	7	80	4	nt	nt	nt	nt
Cc1cc(Nc2cccc(F)c2)cc(=O)n1-c1cccc(F)c1	nt	nt	nt	-4	nt	nt	nt	nt
C=CSc1sc(Cl)c(N(CC)CC)c1[N+](=O)[O-]	0	-5	28	-1	nt	nt	nt	nt
